Sampled rows, rich in hits. Any-hit rate of the full collection: about 1.9%.
OPRM1-OPRD1 ag – agonists of OPRM1-OPRD1 heterodimerization, primary screen, cell-based, luminescence | cells | activation, % at 9.3 µM | hit rate 0.3% among 340,000 | AID 504326, 2011
OPRM1-OPRD1 inv – inverse agonists of MOR-DOR heterodimerization, primary screen, cell-based, luminescence. hit rate 0.21% among 340,000. inhibition, % at 9.3 µM. cell-based MOR-DOR heterodimer luminescence, inverse agonism; in the data active = inhibition above about 22%, passing the limit was not always enough
bovine MsrA act – bovine MsrA enzyme activators, primary screen, biochemical, absorbance, HTS; purified bovine MsrA, absorbance read-out; activation, % at 10.6 µM; AID 602163, 2012; hit rate 0.3% among 360,000; in the data active = activation above about 7.5%
HTR5A inv ag – HTR5A inverse agonists in luminescence cell assay, primary screen, counter-screen for OPRM1-OPRD1 heterodimer inverse agonist project, full-deck HTS; AID 504634, 2011; hit rate 0.083% among 340,000; HTR5A cell line, inverse agonism; 5-hydroxytryptamine receptor 5A (Homo sapiens), P47898; inhibition, % at 9.3 µM; in the data active = inhibition mostly above about 23%, no sharp cut-off; inactive = mostly below about 18%
Target sequence (P47898 whole entry, looked up): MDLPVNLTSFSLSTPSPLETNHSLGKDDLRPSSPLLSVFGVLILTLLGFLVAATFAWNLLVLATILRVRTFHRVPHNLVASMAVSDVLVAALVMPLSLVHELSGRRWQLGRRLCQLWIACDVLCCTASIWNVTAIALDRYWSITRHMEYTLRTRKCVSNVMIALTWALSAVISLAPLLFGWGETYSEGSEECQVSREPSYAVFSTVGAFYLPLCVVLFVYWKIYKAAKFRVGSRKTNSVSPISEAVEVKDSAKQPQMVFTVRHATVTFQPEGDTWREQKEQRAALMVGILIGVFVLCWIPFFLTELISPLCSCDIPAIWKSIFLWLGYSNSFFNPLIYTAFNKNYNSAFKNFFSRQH
HTR5A ag ctr – HTR5A agonists in luminescence cell assay, primary screen, counter-screen for OPRM1-OPRD1 heterodimer agonist project, full-deck HTS. 5-hydroxytryptamine receptor 5A (Homo sapiens), P47898. cell-based. activation, % at 9.3 µM. hit rate 0.61% among 340,000. AID 504692, 2011; in the data active = activation mostly above about 9.5%, no sharp cut-off; inactive = mostly below about 7.6%
MsrA inhibitor – bovine MsrA enzyme inhibitors, primary screen, biochemical, absorbance, HTS. purified bovine MsrA, absorbance read-out. Methionine sulfoxide reductase A (Bos taurus). hit rate 0.75% among 360,000. inhibition, % at 15.5 µM; in the data active = inhibition above about 4.5%
OPRM1-D1 ag cf – agonists of MOR-DOR heterodimerization, confirmation, cell-based, luminescence | cells, luminescence complementation | AID 504904, 2011 | activation, % at 9.3 µM | hit rate 45% among 830 | shares compounds with OPRM1-OPRD1 ag
HTR5A ag ctr2 – HTR5A agonists in cells, counter-screen for OPRM1-OPRD1 heterodimer agonist project, cell-based, luminescence; shares compounds with OPRM1-OPRD1 ag; HTR5A agonist counterscreen; activation, % at 9.3 µM; hit rate 8% among 830; in the data active = activation above about 17%
Numbers stand for hits; . = inactive; / = no result shown. Rule as the data show it, unless noted: active = activation above about 18%; inactive = the rest.

SMILES | OPRM1-OPRD1 ag | OPRM1-OPRD1 inv | bovine MsrA act | HTR5A inv ag | HTR5A ag ctr | MsrA inhibitor | OPRM1-D1 ag cf | HTR5A ag ctr2
C=CCN1C[C@H](COC(=O)CSc2ccccc2)Oc2cccc(F)c2S1(=O)=O | / | / | / | / | / | . | / | /
CN(C)C(CNC(=O)Cc1cccc(C(F)(F)F)c1)c1ccco1 (stereo not given) | 63 | . | . | . | . | . | 22 | .
CCC(=O)c1ccc(N2CCN(S(=O)(=O)c3ccccc3)CC2)c(F)c1 | 21 | . | . | . | . | . | . | .
CN(C)C(CNC(=O)/C=C/c1cccc(Cl)c1)c1ccccc1 (stereo not given) | 275 | . | . | . | . | . | . | .
COC(=O)[C@]1(CC(C)C)NC=C(C(=O)c2ccccc2)[C@@H]1c1cccs1 | / | / | / | / | / | . | / | /
Cc1cc(N2CCN(C(=O)OC(C)(C)C)C[C@H]2C)ccc1N1C[C@@H](C)O[C@@H](C)C1 | / | / | / | / | / | . | / | /
CN(C)C(CNC(=O)C1CCN(S(=O)(=O)c2cccc(C(F)(F)F)c2)CC1)c1ccccc1 (stereo not given) | 22 | . | . | . | . | . | 140 | .
CC(=O)N1CCN(c2ccc(N3CCN(C(C)=O)[C@@H](C)C3)c(C)c2)[C@H](C)C1 | / | / | / | / | / | . | / | /
C[C@H](c1ccccc1)N1C[C@@H](COCc2ccccc2)Oc2cccc(F)c2S1(=O)=O | / | / | / | / | / | . | / | /
Cc1cc(/C=C2/C(=O)NN(c3ccccc3)C2=O)c(C)n1-c1ccc(O)cc1 | 61 | . | . | . | . | . | 50 | .
C[C@H]1[C@H](c2ccccc2)Oc2cccc(NCCc3ccccc3)c2S(=O)(=O)N1Cc1cccc(Cl)c1 | / | / | / | / | / | . | / | /
N#C/C(=C(/O)COC(=O)COc1cccc(Br)c1)c1nc2ccccc2[nH]1 | 26 | . | . | . | . | . | . | .
CN(C)C(CNC(=O)c1cnc(Cl)c(Cl)c1)c1ccccc1 (stereo not given) | 353 | . | . | . | . | . | 374 | .
COc1ccc2ccccc2c1/C=N/NC(=O)c1nnn(-c2nonc2N)c1CN(C)C | . | . | . | . | . | . | / | /
COc1ccc(N2C(=O)c3[nH]nc(-c4ccccc4)c3C2c2ccc(F)cc2)cc1 (stereo not given) | / | / | / | / | / | . | / | /
COc1ccc(C)cc1S(=O)(=O)Nc1ccc(F)cc1 | . | . | . | . | . | . | / | /
CCCCCCCCN1C(=O)[C@@H](CC(=O)NCCCN2CCCC2=O)C[C@@]2(C(=O)OC)C1=C[C@H](C1CCCC1)O[C@@H]2C | / | / | / | / | / | . | / | /
CSc1ccccc1NC(=O)Nc1ccc(Cl)cc1 | 26 | . | . | . | . | . | . | .
CN(C)C(CNC(=O)Cc1cccc(C(F)(F)F)c1)c1ccccc1 (stereo not given) | 249 | . | . | . | . | . | 252 | .
O=C(NCCc1ccccc1)C(c1cccs1)N(C(=O)CCl)c1ccc(Cl)cc1 (stereo not given) | 87 | . | . | . | 32 | . | . | .
COc1ccc(Cl)cc1NS(=O)(=O)c1cccc(C(=O)NC2CCN(Cc3ccccc3)CC2)c1 | 18 | . | . | . | . | . | 26 | .
O=C(COC(=O)CCOc1ccccc1)NCCc1ccccc1 | . | . | . | . | . | . | / | /
O=[N+]([O-])c1ccc(N/N=C2\CC3CC=CC23)cc1 (stereo not given) | . | . | . | . | . | . | / | /
COC(=O)NCC(c1ccc2c(c1)OCO2)N1CCN(c2ccccc2)CC1 (stereo not given) | 217 | . | . | . | . | . | 193 | .
CC1(NC(=O)CC(c2ccccc2)(c2ccccc2)c2ccccc2)CCN(CCCc2ccccc2)C1=O (stereo not given) | 237 | . | . | . | . | . | 193 | .
SMILES | OPRM1-OPRD1 ag | OPRM1-OPRD1 inv | bovine MsrA act | HTR5A inv ag | HTR5A ag ctr | MsrA inhibitor | OPRM1-D1 ag cf | HTR5A ag ctr2
O=C(CN1CCOCC1)Nc1ncc(Cc2ccccc2Cl)s1 | . | . | . | . | . | . | / | /
C=C(C)C(=O)Oc1ccc(N=Nc2ccc(C)cc2)ccc1=O | / | / | . | / | / | . | / | /
CCOC(=O)CCNC(=O)N1CCC(CCOc2ccccc2)(C(=O)OCC)CC1 | . | . | . | . | . | . | / | /
CC(=O)Nc1c(Br)cc2c(c1Br)Cc1cc(Br)ccc1-2 | 34 | . | . | . | . | . | 19 | .
O=C1C(=O)N(CC(=O)N2CCCC2)c2ccccc21 | . | . | . | . | . | . | / | /
Cc1ccc(Nc2cc(C)nc3c(C)cccc23)cc1 | 29 | . | . | . | . | . | . | .
CCCCc1nnn2c1C1c3cc(-c4cccnc4)ccc3CCN1C(=O)C2 (stereo not given) | / | / | / | / | / | . | / | /
Cc1c(CCOC(=O)c2ccccc2)sc[n+]1CC(=O)c1ccc(Br)cc1 | 36 | . | . | . | . | / | 54 | .
CCOc1cc(C)c(S(=O)(=O)Nc2ccc(F)cc2)cc1C | 19 | . | . | . | . | . | . | .
COc1ccc(-c2c(-c3ccccc3OC)sc3ccccc23)cc1F | / | / | / | / | / | . | / | /
CCOC(=O)c1c(C)[nH]c(C(=O)OCC(O)=C(C#N)c2nc3ccccc3[nH]2)c1C | 38 | . | . | . | 13 | . | 31 | .
CN(C)C(CNC(=O)c1ccc2ccccc2n1)c1ccccc1 (stereo not given) | 58 | . | . | . | . | . | . | .
COC(=O)C1=C(C)N(C)C(=NCC2CC2)NC1c1ccc(F)cc1 (stereo not given) | / | / | / | / | / | . | / | /
COCc1c(C(=O)N/N=C/c2cccc3ccccc23)nnn1-c1nonc1N | 27 | . | . | . | . | . | . | .
O=C(Cc1c[nH]c2ccccc12)Nc1ccc(Nc2cccnc2)c(-c2cccc(Cl)c2)c1 | / | / | / | / | / | . | / | /
O=C(Nc1ccccc1N1CCOCC1)c1ccc2nc[nH]c2c1 | 19 | . | . | . | . | . | . | .
COC(=O)C1=C(C)N(C)C(=NCc2cccc(C(F)(F)F)c2)NC1c1ccc(F)cc1 (stereo not given) | / | / | / | / | / | . | / | /
CC(=O)CSc1ccc(-c2nc3cc(C)c(C)cc3[nH]2)cn1 | 47 | . | . | . | . | 4.7 | 32 | .
CN1CCC(N(C)C(=O)c2sc3cc(F)ccc3c2Cl)CC1 | . | . | . | . | . | . | / | /

Screening results as filed in PubChem BioAssay.
